Only some compounds are listed: those with a hit (about 10% of all), similar ones and a draw of the others.
HEK cytotox: HEK 293 cell cytotoxicity; HEK 293 viability, ATP luminescence (CellTiter-Glo), 48-72 h; Potency, µM (top dose mostly 115 µM), inactives show at the top dose activity change, negative = cytotoxicity, hits mostly inhibitors; hit rate 6.6% among 94,000; note: nearly all actives have a fitted effect of over 60% in size
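HEK 293 cells at 250 cells/well were exposed to compounds by pintool transfer for 48 or 72 hr at 37 degree Celsius, 5% CO2. Viability was read as ATP-coupled luminescence with CellTiter-Glo after 10 min at room temperature.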
3T3 cytotox: kills NIH 3T3 cells; Potency, µM (highest dose often 96.7 µM), for the others: at the highest dose activity change, negative = cytotoxicity, most hits filed as inhibitors; NIH 3T3 viability, CellTiter-Glo ATP luminescence, 48-72 h; hit rate 4.3% among 94,000; note: nearly all actives have a fitted effect of over 55% in size
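Cells were seeded at 400 per well, treated with pin-transferred compound, and kept 48 or 72 hr at 37 °C before CellTiter-Glo addition and luminescence imaging of cellular ATP.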
hNpr1 antagonist: antagonists of human natriuretic peptide receptor Npr1 | HEK293 hNpr1 GloSensor cGMP, ANP-stimulated luminescence | AID 1347048 | P16066 | Potency, µM (highest dose often 46.3 µM), for the others: top-dose activity change, negative = inhibition, most hits filed as inhibitors | hit rate 1.6% among 76,000; calls by dose curve; note: nearly all actives have a fitted effect of over 60% in size
Target sequence (P16066 whole entry, looked up): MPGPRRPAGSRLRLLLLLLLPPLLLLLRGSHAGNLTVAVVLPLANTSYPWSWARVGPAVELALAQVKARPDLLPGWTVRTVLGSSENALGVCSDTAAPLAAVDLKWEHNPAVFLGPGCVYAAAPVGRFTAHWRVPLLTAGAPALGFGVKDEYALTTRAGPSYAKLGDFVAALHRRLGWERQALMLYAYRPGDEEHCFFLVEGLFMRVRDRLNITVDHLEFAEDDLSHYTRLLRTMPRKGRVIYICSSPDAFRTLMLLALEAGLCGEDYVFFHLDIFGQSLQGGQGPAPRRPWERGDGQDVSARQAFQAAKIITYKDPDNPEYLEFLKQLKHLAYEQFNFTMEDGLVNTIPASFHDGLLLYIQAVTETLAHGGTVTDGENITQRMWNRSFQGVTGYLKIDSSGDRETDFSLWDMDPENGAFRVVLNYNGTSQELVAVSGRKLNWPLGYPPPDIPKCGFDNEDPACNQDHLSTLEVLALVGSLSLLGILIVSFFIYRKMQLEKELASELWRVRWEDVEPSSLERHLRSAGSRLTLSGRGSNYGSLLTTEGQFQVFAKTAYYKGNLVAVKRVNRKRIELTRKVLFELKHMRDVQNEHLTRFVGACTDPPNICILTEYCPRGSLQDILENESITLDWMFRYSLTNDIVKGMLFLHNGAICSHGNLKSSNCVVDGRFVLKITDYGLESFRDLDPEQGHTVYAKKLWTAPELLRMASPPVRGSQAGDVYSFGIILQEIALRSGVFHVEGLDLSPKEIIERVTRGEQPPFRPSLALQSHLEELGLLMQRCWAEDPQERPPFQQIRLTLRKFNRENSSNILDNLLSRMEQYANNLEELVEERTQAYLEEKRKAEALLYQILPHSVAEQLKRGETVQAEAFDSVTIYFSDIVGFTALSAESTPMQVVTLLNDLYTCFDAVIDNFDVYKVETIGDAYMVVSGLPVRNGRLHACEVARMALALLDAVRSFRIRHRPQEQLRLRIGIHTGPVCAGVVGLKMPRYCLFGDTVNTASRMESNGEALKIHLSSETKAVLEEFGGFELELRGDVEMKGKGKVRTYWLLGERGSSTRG
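Compound pre-incubated 30 min at room temperature on GloSensor-loaded HEK293 cells stably carrying hNpr1 and the pGS-40F cGMP biosensor. Stimulation uses hNppA at 0.1 nM final; luminescence is taken at baseline and 20 min post-agonist.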
GPT2 inhibitor: inhibitors of human GPT2 alanine aminotransferase. Recombinant GPT2, coupled pyruvate oxidase/HRP Amplex Red fluorescence. Potency, µM (top dose mostly 57.7 µM), without a hit: at the highest dose activity change, negative = inhibition, actives largely listed as inhibitors. hit rate 0.25% among 100,000; note: nearly all actives have a fitted effect of over 60% in size
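Inhibition is scored from Amplex Red fluorescence generated when pyruvate oxidase and HRP act on pyruvate released by GPT2. Reactions contain 10ng/uL enzyme, 250uM a-KG and 2mM L-alanine and run 30 min at room temperature.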
Luciferase inh: inhibitors of firefly (Photinus pyralis) luciferase | hit rate 2.5% among 76,000 | P08659 | Potency, µM (highest dose often 115 µM), usual class: inhibitors | purified P. pyralis luciferase, luminescence, biochemical; note: nearly all actives have a fitted effect of over 65% in size
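Purified P. pyralis luciferase (10nM final) in 50mM Tris acetate pH 7.5, 10mM Mg acetate, 0.01% Tween-20, 0.05% BSA with 10uM D-luciferin and 10uM ATP. Compounds titrated qHTS. Luminescence imaged on CCD.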
Active calls of the source: *; i = inactive; ? = inconclusive; nt = no result shown; [ ] = another dose, or the depositor's remark. Unless noted, calls come from the whole dose curve; as a rule, active = well fitted curve in the direction sought with a large enough effect; inconclusive = small, poorly fitted or top-dose-only effect, or another doubt; inactive = no such curve, though single readings can be large; an effect the other way counts as inactive or inconclusive. % is set by controls: 0 for no effect and ±100 for the full control effect; potency is the fitted concentration of half-maximal effect.

SMILES | HEK cytotox | 3T3 cytotox | hNpr1 antagonist | GPT2 inhibitor | Luciferase inh
O=C([C@@H]1CCCN1c1nccc(Nc2ccccc2Cl)n1)N1CCN(Cc2ccccc2)CC1 | ? | 45µM* | nt | -5% | nt
CC1=C[C@@H](CN2CCN(c3ccccn3)CC2)[C@H](C(C)C)C[C@H]1Cc1nnc(-c2cncn2C)o1 | 32µM* | ? | -2% | 2% | i
COc1ccc(-c2cc(N3CCC(NC(=O)c4ccc(C)cc4)C3)n[nH]2)cc1 (stereo not drawn) | ? | ? | -2% | ? | i
O=C(CN1C(=O)NC(c2ccc(Cl)cc2)C2=C1COC2=O)Nc1cccc(F)c1 (stereo not drawn) | 45µM* | 28µM* | -17% | i | i
Oc1ccc(CN2CC(CNc3ccccc3)C3(C2)CN(c2ccccc2)C3)cc1 (stereo not drawn) | 40µM* | 25µM* | -22%[70.6 µM] | -1%[88.5 µM] | i
COc1ccc(-c2cc(N3CCC(NC(=O)c4ccc(Cl)s4)CC3)n[nH]2)cc1 | 25µM* | ? | -28% | 2% | i
Cc1noc(C)c1-c1cnc(NC(=O)c2ccc(Cl)cc2)c2c1CCO2 | -24%[172 µM] | 89µM* | 2%[70.6 µM] | 0%[88.5 µM] | i
Cc1cc(-c2nccc3c(=O)cc(N4CCOCC4)oc23)ccn1 | -21%[172 µM] | 32µM* | 5%[70.6 µM] | 3%[88.5 µM] | i
COc1ccc(C(=O)Nc2ccc3n(c2=O)C[C@H]2C[C@@H]3CN(S(=O)(=O)c3ccc(OC)cc3)C2)cc1 | ? | -21% | -2% | 3% | 8.9µM*
O=c1n(-c2ccc([N+](=O)[O-])cc2)nc2n1CCN(Cc1cccc3ccccc13)C2 | ? | ? | -20% | i | i
CNC(=O)CCn1ncc2cc(OCc3ccccc3-c3cccnc3OC)ccc21 | ? | ? | 3%[70.6 µM] | 5%[88.5 µM] | ?
COc1cccc(C(=O)N2CCC(C(=O)N3CCCC(c4nc5ccncc5[nH]4)C3)CC2)c1 (stereo not drawn) | -11% | -15% | nt | i | nt
COc1ccccc1-c1ccc(CN2CCC(NC(=O)Nc3ccccc3F)C2)cc1 (stereo not drawn) | 28µM* | 16µM* | nt | nt | nt
COc1cccc2c1OCC(CNC(=O)c1ccccc1N1CCCC1)C2 (stereo not drawn) | 89µM* | 2% | 3% | 0% | i
O=[N+]([O-])c1cccc(-c2noc([C@@H]3Cc4nc[nH]c4CN3CC3CCCCC3)n2)c1 | 56µM* | 71µM* | -14%[70.6 µM] | ? | i
CN(C)CC(=O)N1CCC(N2C(=O)C3(CCCC3)C2c2ccccc2)CC1 (stereo not drawn) | -1% | -5% | 7% | -11% | i
O=c1cc(N2CCOCC2)oc2c(N3CCOCC3)nccc12 | ? | 40µM* | 6%[70.6 µM] | i | i
c1ccc(Oc2ccc(Nc3cnc4ccc(N5CCOCC5)nn34)cc2)cc1 | ? | 45µM* | ? | -14%[88.5 µM] | i
CN1C[C@H](C(=O)NCc2ccncc2)C[C@H]1c1cccc(C(F)(F)F)c1 | ? | -27%[138 µM] | -14%[70.6 µM] | 0%[88.5 µM] | i
Cc1noc(-c2cn(C3CCCN(C(=O)c4ccc(C)c(C)c4)C3)nn2)n1 (stereo not drawn) | -4% | -25% | -13% | i | i
CCn1c(=O)c2ccnn2c2ccc(C(=O)NCCCOC(C)C)cc21 | ? | -11% | -9% | i | i
Cc1cc(Cn2cc3c4c(cccc42)[C@H](CC(C)C)N[C@H](C(=O)O)C3)no1 | -11%[172 µM] | -14%[138 µM] | 2%[70.6 µM] | 3%[88.5 µM] | i
CC(C)NC(=O)c1cc(-c2ccc(Cl)cc2Cl)c2nncn2n1 | ? | ? | nt | 3%[88.5 µM] | nt
O=C(c1ccc2oc(-c3ccc(C(F)(F)F)cc3)nc2c1)N1CCOCC1 | ? | ? | -14% | i | i
Cc1noc(C)c1C(=O)NC1CCCN(c2ccc3nnc(C4CC4)n3n2)C1 (stereo not drawn) | i | -1% | nt | nt | nt
SMILES | HEK cytotox | 3T3 cytotox | hNpr1 antagonist | GPT2 inhibitor | Luciferase inh
O=C(C1CC1)N1CCc2nc(-c3ccccc3)nc(-c3ccc(Cl)cc3)c2C1 | -17% | -23% | -30% | i | i
C#CCN[C@H]1C[C@@H]2c3[nH]c4ccccc4c3C[C@@H](C(=O)OC)N2[C@H](c2ccc(F)cc2)C1 | 28µM* | ? | -2%[70.6 µM] | 1%[88.5 µM] | i
O=C(Cc1ccc(F)cc1)N1CCc2nc(-c3ccccc3)nc(-c3ccc(Cl)cc3)c2C1 | ? | ? | nt | 4% | nt
CC(C)NC(=O)NC1CCN(Cc2cccc(-c3cccs3)c2)CC1 | ? | ? | nt | i | nt
O=C(NCc1ccccn1)c1csc(N2CCN(c3ccccc3)CC2)n1 | 40µM* | ? | -20% | i | i
Cc1noc2c(-c3cccc(O)c3)cc(-c3ccccc3)nc12 | 50µM* | 28µM* | -2%[70.6 µM] | -4%[88.5 µM] | i
Cn1c2c(c3ccccc31)CN(C(=O)Nc1ccccc1)CC2 | -10% | ? | -17% | -5% | i
CC1=C[C@@H](CNS(=O)(=O)c2cccc(F)c2)[C@H](C(C)C)C[C@H]1CC(=O)O | -31%[172 µM] | 45µM* | -1%[70.6 µM] | -50%[88.5 µM] | i
Cc1cccc(CN2CCCC(O)(CNCc3ncccc3C)C2=O)c1 (stereo not drawn) | ? | 14µM* | -7% | -17% | i
COc1ccc(-c2cnc3[nH]cc(CC(=O)NCc4cccnc4)c3c2)cn1 | ? | 79µM* | 4%[70.6 µM] | 3%[88.5 µM] | ?
COc1ccc(N2CCN(c3nc(C(=O)N4CCN(C)CC4)cs3)CC2)cc1 | ? | -11% | -25% | ? | i
O=C(c1ccccc1)N1CCCN(c2ccc3nnc(C4CC4)n3n2)CC1 | -1% | -14% | nt | nt | nt
CCN1CCN(C(=O)c2cn3cc(-c4ccc(OC)cc4)sc3n2)CC1 | ? | ? | nt | i | nt
O=C(c1cc(F)ccc1F)N1CC(c2nnc(-c3ccncc3)o2)C2(CCOCC2)C1 (stereo not drawn) | -1% | -9% | 1% | -8% | i
CO[C@@H]1COCC[C@H]1NC(=O)CCc1ccc(-c2ccc(Cl)cc2)[nH]1 | ? | ? | -16% | i | i
CCOC(=O)C(C)N1CCOc2c(O)cc(-c3cccc(Cl)c3)cc2C1 (stereo not drawn) | 45µM* | ? | ? | 2%[11.5 µM] | i
Cc1ccc(-c2noc([C@@H]3C[C@@H](O)CN3C3CCN(C)CC3)n2)cc1F | ? | ? | 5%[70.6 µM] | i | i
OCc1ccc(CN2Cc3[nH]cnc3C[C@H]2c2nc(-c3ccncc3)no2)o1 | -16%[172 µM] | -16%[138 µM] | 3%[70.6 µM] | 3%[88.5 µM] | ?

Source: PubChem BioAssay (National Center for Advancing Translational Sciences (NCATS))
